NF-kB expr up – activators of NF-kB expression in neurons, primary screen, cell-based, HTS; human neuronal cells, NF-kB reporter expression; stronger effect = higher value; fold change at 12.5 µM; 190,000 compounds, 1.6% hits; AID 1239, 2008; in the data active = fold change above about 3.3
APP 5'UTR act – activators of APP 5'UTR luciferase reporter, primary screen, SH-SY5Y cells; activation, % at 2 µM; AID 1276, 2008; 190,000 compounds, 1% hits; SH-SY5Y APP 5'UTR luciferase reporter, luminescence; zero percent = DMSO vehicle wells;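 active = activation above a set limit, based on mean plus 3 SD of controls, cut at about 140% in these data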
ssDAF12 agonist – S. stercoralis DAF-12 nuclear receptor activators, primary screen, cell-based, luminescence, HEK293, GRIP1 co-expression, lit1-tk-luc | HEK293 ssDAF-12/GRIP1 lit1-tk-luc reporter; % of 3 µM dafachronic acid response | 370,000 compounds, 1% hits | activation, % at 6.8 µM | AID 652126, 2013;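 active = activation above the mean over all tested compounds plus 3 SD, cut at about 0.9% in these data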;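 also: 0% = DMSO-only wells and 100% = 3 µM delta7-dafachronic acid wells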
hgDAF12 agonist – H. glycines DAF-12 receptor agonists, primary screen, cell-based, luminescence, HEK293, GAL4 fusion, UAS-luciferase; HEK293 GAL4-hgDAF12 UAS-luciferase reporter, agonist luminescence; normalized to butyrate control; activation, % at 6.8 µM; 370,000 compounds, 1.8% hits; AID 687014, 2013;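 active = activation above a cutoff set at the mean of all screened compounds plus 3 SD, cut at about 10% in these data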;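 also: 0% = DMSO wells and 100% = sodium butyrate wells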
hcDAF12 agonist – H. contortus DAF-12 nuclear receptor activators, primary screen, cell-based, luminescence, HEK293, lit1-tk-luc reporter; HEK293 hcDAF-12 lit1-tk-luc reporter; 0% DMSO, 100% Δ7-dafachronic acid; 370,000 compounds, 1.4% hits; activation, % at 6.8 µM;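 active = activation above the mean of all tested compounds plus 3 SD, cut at about 5.5% in these data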;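 also: 100% = response to 3 µM Δ7-dafachronic acid high control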
An asterisk follows results filed as active; / = no result given. The list is not random: actives were taken first. Their share in the collection is about 3.4%.

SMILES | NF-kB expr up | APP 5'UTR act | ssDAF12 agonist | hgDAF12 agonist | hcDAF12 agonist
CCNC(=S)NN=C1CCC(C(C)(C)C)CC1 (stereo not drawn) | 1.2 | -1 | -1 | 4 | -1
CC1CCC2(CC1)CCN(CCCOC(=O)Nc1ccc3c(c1)OCO3)C2=O (stereo not drawn) | / | / | -1 | 0 | -1
CC(C)c1ccc2oc(-c3cc(N)ccc3O)nc2c1 | 2.4 | 158* | -2 | -8 | 0
O=C(NCCc1ccccc1)Nc1ccc(Cl)cc1 | 2.8 | / | 1 | 13* | 4
CCOC(=O)CNC(=O)c1ccc(C)cc1 | 1.1 | / | -1 | 2 | 1
O=C(C1=NN[C@@H]2C(=O)N(c3cccc(C(F)(F)F)c3)C(=O)[C@H]12)c1ccc2ccccc2n1 | 1.1 | -8 | -3 | -13 | -5
CN1CCN(C(=O)CNc2ccc(C(F)(F)F)cc2[N+](=O)[O-])CC1 | 0.93 | 4 | 0 | 3 | 5.8*
Nc1ccccc1-c1ccccc1N | 1.1 | -1 | -1 | 0 | 0
Cn1c(=O)cc(OCCCC(=O)Nc2cc(Br)ccn2)c2ccccc21 | / | / | -2 | -5 | -2
O=C(O)C(Cc1c[nH]c2ccccc12)NS(=O)(=O)c1ccc2ccccc2c1 (stereo not drawn) | 1.1 | 6 | 0 | 1 | 4
O=[N+]([O-])c1ncccc1OCCOc1ccc(Cl)cc1Cl | / | / | -2 | 4 | -2
CCc1cc2cc3c(cc2nc1SCC(=O)Nc1nnc(C)s1)OCCO3 | 0.94 | 0 | -1 | 2 | 2
CC(=O)CC[C@@H]1CC[C@]2(CCCN(C(=O)C3CCCCC3)C2)O1 | / | / | 0 | 2 | 1
O=C(NCC1CC1(Cl)Cl)Nc1ccc(Cl)c(Cl)c1 (stereo not drawn) | / | / | 0 | 11* | -1
Cc1ccc(CNC(=O)O[C@H]2CC[C@@]34CCCN3C(=O)CCC[C@H]4C2)o1 | / | / | -2 | -3 | -1
N#Cc1cccn1-c1nccc(-c2cccs2)n1 | 1.2 | 29 | 1.7* | 8 | 3
COC(=O)C[C@@H]1CC[C@@H]2[C@@H](COc3ccc(NC(=O)c4ccc(F)cc4)cc3C(=O)N2C)O1 | / | / | -1 | 0 | -1
COc1ccc2c(=O)c(-c3ccc4c(c3)OCO4)coc2c1 | 4.3* | 192* | 1 | 17* | 5.7*
COc1ccc(N=Cc2nc(-c3ccccc3)oc2OC(=O)c2ccccc2)cc1 | 2 | 102 | 1 | 12* | 5
CCOC(=O)Nc1nnc(-c2ccccc2OC)s1 | 1.6 | 11 | 0 | 4 | 5.8*
Cc1cc(C)nc(N2CCC(C(=O)N(C)CCc3ccccn3)CC2)n1 | / | / | -2 | 4 | 0
COc1ccc(CN(CCN2CCOCC2)C(=O)c2cc(F)cc(F)c2)cc1OC | / | / | -1 | -3 | -1
CC1(C)CC(=O)c2cnc(NC3CC3)nc2C1 | 1.1 | 4 | -2 | 2 | 3
Cn1c(=O)c2c(ncn2CC(=O)Nc2nc3ccc(F)cc3s2)n(C)c1=O | 1.2 | 11 | 0 | 8 | 6.2*
Cc1ccc(C(=O)n2c(=S)nc3ccccn32)cc1 | 2.6 | 184* | / | / | /
SMILES | NF-kB expr up | APP 5'UTR act | ssDAF12 agonist | hgDAF12 agonist | hcDAF12 agonist
Cc1ccc(NC(=O)[C@H]2CC(=O)O[C@@H]2c2ccccc2)c(C)c1 | / | / | -2 | 1 | 3
COc1ccc(-c2noc(-c3cc(Cl)ccc3Cl)n2)cc1OC | 1.1 | 4 | / | / | /
CC1=NN(c2ccc(Br)cc2)C(=O)/C1=C/c1cccs1 | 1.5 | 1 | 0 | 0 | 5
COc1cc(/C=N/Nc2nc3ccccc3o2)cc(OC)c1O | 0.93 | 18 | 0 | 6 | 1
CCCCCCN1CCS(=O)(=O)N(Cc2ccc(F)cc2)C(C(=O)OC)C1 (stereo not drawn) | / | / | -1 | 1 | -1
C#CCNC(=O)C[C@H]1C(=O)N(CC=C)C2=CCCC[C@@]21C(=O)OCC | / | / | -1 | -1 | -2
Cn1cc([C@]2(O)C(=O)Nc3ccc(Br)cc32)c2ccccc21 | / | / | 0.9* | 1 | 1
O=C(CNC(=O)c1ccc(Cl)cc1)OCC(=O)N1CCCC1 | 1.1 | -17 | -1 | -3 | -1
CC(=O)O[C@@H]1CCC[C@@]2(C(=O)N(Cc3ccccc3)c3ccc(-c4c(C)noc4C)cc32)[C@H]1NC(=O)CCc1ccccc1 | / | / | -1 | -3 | -2
CC(=O)c1nc2ccccc2n1CCc1ccccc1 | 0.97 | -5 | 1.2* | 1 | 0
Cc1ccc(-n2ncc3c(NCc4cccnc4)ncnc32)cc1C | / | / | -1 | 5 | 0
CC(=O)c1ccc([C@H](O)[C@@H](C(=O)N(C)c2ccccc2)C2CC2)cc1 | / | / | -1 | -1 | -2
CCCC[C@@H]1C(=O)N2N=Cc3cc(C)c(C)cc3[C@H]2N2N=Cc3cc(C)c(C)cc3[C@@H]12 | / | / | -1 | -4 | -3
COc1cc(NC(=O)c2cccs2)cc(OC)c1 | 1.5 | -2 | 0 | 5 | 3
O=C1NC(=O)c2cc(NC(=O)C3CCCO3)ccc21 (stereo not drawn) | 0.83 | -1 | -2 | 4 | 1
COc1cc(CCN(C(=O)c2cc3ccccc3[nH]2)C(c2ccccn2)c2nc3ccccc3[nH]2)cc(OC)c1 (stereo not drawn) | / | / | 1.1* | 0 | 4
CC(C)c1ccc(NCCC(=O)c2cccs2)cc1 | 1 | 43 | -2 | 7 | 1
COC(=O)c1ccc2nc(-c3ccco3)c(Cc3ccccc3OC)n2c1 | / | / | 1.3* | 6 | 2
CCOc1ccc(-c2ccc(SCC(=O)Nc3nnc(CC)s3)nn2)cc1 | 2.8 | 115 | 0 | 13* | 2
O=[N+]([O-])c1ccc(N=NNc2ccccc2)cc1 | 3.6* | 58 | / | / | /
Cn1cc(/C=C2\SC(=S)N(NC(=O)c3ccccc3)C2=O)c2ccccc21 | 1.2 | -5 | 1.0* | 1 | 4
COc1cccc(NC(=O)c2cccs2)c1 | 1.9 | 33 | -1 | 13* | 5
Cc1cc(N2CCC(C)CC2)nc2cccc(O)c12 | 4.5* | 39 | 0 | 8 | -1
COc1ccccc1CNC(=O)CSc1ccsc1[N+](=O)[O-] | 2.5 | 60 | 0 | 11* | 0
CCOc1ccc(-n2c(SCC(=O)Nc3ccccc3-c3ccccc3)nnc2-c2ccccc2)cc1 | / | / | -2 | 2 | -5
CCCCNC(=O)c1nc(-c2cccs2)oc1-c1ccc(Cl)cc1 | / | / | 0.9* | 3 | -1
CC(C)C(=O)Nc1ccc(-c2nc3cccnc3o2)cc1 | 2.7 | 151* | 0 | 13* | 5.9*

Screening data (PubChem)
